In PubChem BioAssay AID1159580 (chemical genetic matrix, 2015):
Screen size: about 5,500 compounds; about 2,000 (36%) were called active. Inconclusive results (about 18%) are left out. Cut-off read from the data, not from the text of the source: active = normalized growth mostly below about 0.91 (no sharp cut-off); inconclusive = no clear call, values can overlap the other calls; inactive = mostly above about 0.92. This is one part of the list.

Test: chemical genetic growth profiling, strain panel (AID 1159580);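 note: tested at 20 µM; growth read once vehicle control cultures reached saturation at 30 °C; 1 = growth at the plate median or of vehicle wells; lower values mean less growth of the strain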
Settings: S. cerevisiae deletion strains, growth OD

Measured: normalized growth

CC(=O)O[C@@H]1CC(=O)[C@@]2(C)C(CC(=O)[C@]3(C)C2CC[C@@]2(C)[C@H](c4ccoc4)OC(=O)C4OC423)C1(C)C (some centres undefined)
inactive: locus YBR021W, strain FUR4, active compounds read low 0.98 | locus YBR229C, strain ROT2, active compounds read low 0.991 | locus YCL029C, strain bik1, active compounds read low 1.01 | locus YDL035C, strain GPR1, active compounds read low 0.987 | locus YDL074C, strain BRE1, active compounds read low 0.976 | locus YDL101C, strain DUN1, active compounds read low 0.996 | locus YDL134C, strain PPH21, active compounds read low 1.01 | locus YDL185W, strain tfp1, active compounds read low 1.02 | locus YDL192W, strain arf1, active compounds read low 1.01 | locus YDR101C, strain arx1, active compounds read low 1 | locus YDR162C, strain NBP2, active compounds read low 1 | locus YDR318W, strain mcm21, active compounds read low 1 | locus YDR388W, active compounds read low 1.01 | locus YDR502C, strain sam2, active compounds read low 1 | locus YEL061C, strain CIN8, active compounds read low 0.998 | locus YER110C, active compounds read low 1.01 | locus YER155C, strain BEM2, active compounds read low 1 | locus YER167W, strain BCK2, active compounds read low 0.993 | locus YGL078C, strain dbp3, active compounds read low 1.01 | locus YGL086W, strain mad1, active compounds read low 1.01 | locus YGL248W, strain PDE1, active compounds read low 0.995 | locus YGR135W, strain pre9, active compounds read low 1 | locus YGR229C, strain SMI1, active compounds read low 0.988 | locus YGR252W, strain gcn5, active compounds read low 0.976 | locus YHR079C, strain IRE1 (second series), active compounds read low 1.01 | locus YHR094C, strain hxt1, active compounds read low 1 | locus YHR129C, strain ARP1, active compounds read low 1 | locus YHR200W, strain rpn10, active compounds read low 1 | locus YIL066C, strain RNR3, active compounds read low 1 | locus YIL073C, strain SPO22, active compounds read low 1.04 | locus YIL125W, strain kgd1, active compounds read low 1 | locus YIR030C, strain dcg1, active compounds read low 1.01 | locus YJL095W, strain BCK1, active compounds read low 0.963 | locus YJL134W, strain LCB3, active compounds read low 0.999 | locus YJL168C, strain set2, active compounds read low 1.01 | locus YJL187C, strain SWE1 (second series), active compounds read low 0.996 | locus YKL009W, strain mrt4, active compounds read low 1.01 | locus YKL068W, active compounds read low 1.01 | locus YKL085W, strain MDH1 (second series), active compounds read low 1.03 | locus YKL085W, strain MDH1, active compounds read low 1.03 | locus YKL190W, strain CNB1, active compounds read low 1 | locus YKR001C, strain vps1, active compounds read low 1.01 | locus YLR039C, strain RIC1, active compounds read low 1.02 | locus YLR058C, strain SHM2, active compounds read low 0.998 | locus YLR102C, strain apc9, active compounds read low 1.01 | locus YLR262C, strain YPT6, active compounds read low 1.05 | locus YLR268W, strain sec22, active compounds read low 0.998 | locus YLR371W, strain rom2, active compounds read low 1 | locus YLR418C, strain cdc73, active compounds read low 0.996 | locus YML016C, strain PPZ1, active compounds read low 1 | locus YML032C, strain rad52, active compounds read low 1.01 | locus YML124C, strain tub3, active compounds read low 1.01 | locus YMR078C, strain ctf18, active compounds read low 1.02 | locus YMR223W, strain ubp8, active compounds read low 1.01 | locus YMR307W, strain GAS1, active compounds read low 0.994 | locus YNL067W, strain RPL9B, active compounds read low 0.997 | locus YNL233W, strain BNI4, active compounds read low 0.993 | locus YNL250W, strain rad50, active compounds read low 1.04 | locus YNL271C, strain bni1, active compounds read low 1 | locus YNL298W, strain CLA4, active compounds read low 1.01 | locus YNL307C, strain MCK1, active compounds read low 1.03 | locus YNL322C, strain KRE1, active compounds read low 1 | locus YNR052C, strain pop2, active compounds read low 1.01 | locus YOL006C, strain TOP1, active compounds read low 0.912 | locus YOL012C, strain htz1 0.729 | locus YOL147C, strain pex11, active compounds read low 1 | locus YOR061W, strain CKA2, active compounds read low 1 | locus YOR069W, strain VPS5, active compounds read low 0.996 | locus YOR136W, strain idh2, active compounds read low 1.02 | locus YOR144C, strain elg1, active compounds read low 1.01 | locus YOR184W, strain ser1, active compounds read low 1.02 | locus YOR316C, strain cot1, active compounds read low 1.01 | locus YPL055C, strain LGE1, active compounds read low 0.989 | locus YPL241C, strain CIN2, active compounds read low 0.997 | locus YPR119W, strain clb2, active compounds read low 1.02 | locus YPR141C, strain kar3, active compounds read low 1.01 | locus YPR163C, strain tif3, active compounds read low 1.01 | locus YPR167C, strain met16, active compounds read low 1.02 | strain wtn01, active compounds read low 1.01
